Lassa entry inh: blocks Lassa virus binding to or entry into cells | AID 540256 | Potency, µM (doses to about 37.9 µM), hits mostly inhibitors | 300,000 compounds, 1.2% hits | Lassa virus pseudotype entry inhibition, cell reporter; calls by dose curve; tested in HEK293 cells; note: nearly all actives have a fitted effect of over 50% in size
Shiga inhibitor: Shiga toxin inhibition; 290,000 compounds, 9.2% hits; Vero cells, Shiga toxin protein synthesis inhibition reporter; inhibition, % at 38.7 µM; AID 2315; in the data active = inhibition mostly above about 28%, no sharp cut-off; inactive = mostly below about 43%
Cycloheximide cs: counter-screen for Shiga toxin inhibitors: cycloheximide protein synthesis inhibition; max response, %; AID 2314; 300,000 compounds, 12% hits; cell reporter, cycloheximide protein synthesis inhibition counterscreen; in the data active = max response mostly above about 13%, no sharp cut-off; inactive = mostly below about 14%; note: read at 38.3 µM for the half of the compounds with a filed dose
Pf growth 48h: P. falciparum growth inhibition at 48 hours (one generation). P. falciparum luciferase growth in erythrocytes, 48 h. Potency, µM (doses to about 28.7 µM), usual class: inhibitors. 310,000 compounds, 5.9% hits. AID 504832
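Erythrocytes infected with P. falciparum carrying an integrated firefly luciferase reporter (2% hematocrit, 0.1% parasitemia final) were exposed to compounds in RPMI 1640 with 0.5% Albumax at 37 C, 5% CO2. Growth inhibition was scored as reduced luminescence.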
Pf growth 96h: P. falciparum growth inhibition at 96 hours | P. falciparum luciferase reporter growth, 96 h | Potency, µM (series often up to 28.7 µM), usual class: inhibitors | 320,000 compounds, 6.9% hits | AID 504834
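Infected RBCs, 2% Hct / 0.05% parasitemia final; luciferase-reporter P. falciparum; cpd 96 h, 37 C, 5% CO2; luciferase detection reagent; luminescence.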
MARV entry inh: inhibitors of Marburg virus binding or cell entry; Marburg virus pseudotyped entry inhibition, cell reporter; Potency, µM (titrated, usually from 37.8 µM), actives largely listed as inhibitors; 300,000 compounds, 1.8% hits; AID 540276; calls by dose curve; tested in HEK293 cells
A number is an active result; [ ] = another dose, or the depositor's remark. In the library only some 19% were active in any assay of this set; here they are far more common. Unless noted, calls come from the whole dose curve; as a rule, active = well fitted inhibition curve with a large enough effect; inconclusive = small, poorly fitted or top-dose-only effect, or another doubt; inactive = no such curve, though single readings can be large or run the other way.

For C[C@@](O)(/C=C/[C@H]1CC=CC(=O)O1)[C@@H](C[C@@H](O)\C=C/C=C\C=C\CO)OP(=O)(O)O the results were Shiga inhibitor inactive and Cycloheximide cs inactive.
`COc1ccc(C(=O)Nc2ccccc2C(=O)NCC2CCCO2)cc1` (stereo not given) gave Lassa entry inh inactive, Shiga inhibitor inactive, Cycloheximide cs inactive, Pf growth 48h inactive, Pf growth 96h inactive and MARV entry inh inactive.
`CCOC(=O)NNS(=O)(=O)c1cc(Br)ccc1Br` gave Lassa entry inh inactive, Shiga inhibitor inactive, Cycloheximide cs inactive, Pf growth 48h inactive, Pf growth 96h inactive and MARV entry inh inactive.
Screening COc1ccc(-n2c(COc3ccc4ccccc4c3)nnc2SCC(=O)NCc2ccco2)cc1 returned Lassa entry inh inconclusive, Shiga inhibitor inactive, Cycloheximide cs inactive, Pf growth 48h 10µM and MARV entry inh inconclusive.
Screening O=C(CSCc1ccc(Br)cc1)N1CCOCC1 returned Lassa entry inh inactive, Shiga inhibitor 64.0, Cycloheximide cs 31.3, Pf growth 48h inactive, Pf growth 96h inactive and MARV entry inh inactive.
CN1CC(c2ccccc2)C2(SC(=S)N(Cc3ccco3)C2=O)C12C(=O)Nc1ccccc12 (stereo not given) was read as Lassa entry inh inconclusive, Shiga inhibitor inactive, Cycloheximide cs inactive, Pf growth 48h 12µM and MARV entry inh inconclusive.
Screening COc1cc(Cl)c(CN2CCC(CO)(CCOc3ccccc3)CC2)cc1OC returned Shiga inhibitor inactive, Cycloheximide cs inactive, Pf growth 48h inconclusive and Pf growth 96h inconclusive.
For COc1ccc(S(=O)(=O)N2CCc3cc(OC)c(OC)cc3C2)cc1 the results were Shiga inhibitor inactive, Cycloheximide cs inactive, Pf growth 48h 0.828µM and Pf growth 96h inactive.
For COc1ccc(C(C)NC(=O)Nc2ccc(C(C)=O)cc2)cc1OC (stereo not given) the results were Shiga inhibitor inactive, Cycloheximide cs 22.6, Pf growth 48h inactive and Pf growth 96h inactive.
`Cc1ccc(C(=O)c2c(C)oc3c2C(=O)C(=O)c2ccccc2-3)cc1` gave Lassa entry inh 7.1µM, Shiga inhibitor inactive, Cycloheximide cs inactive, Pf growth 48h inconclusive, Pf growth 96h inconclusive and MARV entry inh 7.9µM.
Screening O=C(COc1ccc(Cl)cc1Br)Nc1cccc(S(=O)(=O)N2CCCC2)c1 returned Pf growth 48h inconclusive and Pf growth 96h inactive.
`CCOC(=O)c1c(-c2ccc(C)s2)csc1NC(=O)c1cccs1` gave Lassa entry inh inactive, Shiga inhibitor inactive, Cycloheximide cs inactive, Pf growth 96h inactive and MARV entry inh inactive.
For O=C(c1ccccc1)c1nnc(-c2ccccc2F)o1 the results were Lassa entry inh inconclusive, Shiga inhibitor 68.7, Cycloheximide cs 44.7, Pf growth 48h inactive, Pf growth 96h inactive and MARV entry inh inconclusive.
Screening COc1ccccc1CCC(=O)N(Cc1ccccc1)c1c(N)n(Cc2ccccc2)c(=O)[nH]c1=O returned Lassa entry inh inconclusive, Shiga inhibitor inactive, Cycloheximide cs inactive, Pf growth 48h inconclusive, Pf growth 96h 8.3µM and MARV entry inh inactive.
For O=C(NC1CCCC1)C1CCCN1S(=O)(=O)c1cccc2cccnc12 (stereo not given) the results were Shiga inhibitor inactive, Cycloheximide cs inactive and Pf growth 96h inactive.
`Cc1cc(C)nc(Nc2ccc(N3CCCC3)cc2)n1` gave Lassa entry inh inactive, Shiga inhibitor 90.3, Cycloheximide cs 30.3, Pf growth 48h inconclusive and MARV entry inh inactive.
`COc1cc(C(=O)Nc2cc(-c3ccccc3)[nH]n2)cc(OC)c1OC` gave Lassa entry inh inconclusive, Shiga inhibitor inactive, Cycloheximide cs inactive, Pf growth 48h 12µM, Pf growth 96h inactive and MARV entry inh inconclusive.
For S=C(NCCc1ccccc1)N/N=C/C1CCCCC1 the results were Shiga inhibitor inactive, Cycloheximide cs 15, Pf growth 48h inactive and Pf growth 96h inconclusive.
CN1C(=O)N(C)C(=O)C2(Cc3cc(NC(=O)c4ccccc4Cl)ccc3N3CCCC32)C1=O (stereo not given) was read as Shiga inhibitor inactive, Cycloheximide cs inactive, Pf growth 48h inconclusive and Pf growth 96h 5.22µM.
For O=C(NC(=S)NC1CCCC1)c1ccccc1Br the results were Lassa entry inh inconclusive, Shiga inhibitor inactive, Cycloheximide cs inactive, Pf growth 48h inactive, Pf growth 96h inconclusive and MARV entry inh inactive.
For Cc1ccc(Cl)cc1NC(=S)N(CCCN1CCN(C)CC1)Cc1cccs1 the results were Shiga inhibitor inactive, Cycloheximide cs inactive, Pf growth 48h inactive, Pf growth 96h inactive and MARV entry inh inconclusive.
Screening Cc1cccc(-n2ncc3c(NCc4ccccn4)ncnc32)c1 returned Lassa entry inh inactive, Shiga inhibitor 70.1, Cycloheximide cs 28.6, Pf growth 48h inactive, Pf growth 96h inactive and MARV entry inh inconclusive.
`COc1ccc(C2c3cc(OC)c(OC)cc3CCN2C(=O)c2cccc([N+](=O)[O-])c2)cc1OC` (stereo not given) gave Shiga inhibitor inactive, Cycloheximide cs inactive, Pf growth 48h inconclusive and Pf growth 96h 9.3µM.
For CCCc1nc2ccccc2c(C(=O)OCC(=O)NCc2ccc3c(c2)OCO3)c1CC the results were Lassa entry inh inconclusive, Shiga inhibitor inactive, Cycloheximide cs inactive, Pf growth 48h 10µM, Pf growth 96h 8.3µM and MARV entry inh inactive.
For CCCCONc1ncnc2nonc12 the results were Lassa entry inh inconclusive, Shiga inhibitor inactive, Cycloheximide cs inactive, Pf growth 48h inactive, Pf growth 96h inactive and MARV entry inh inconclusive.
`CCOC(=O)C1CCCN(Cc2cc(=O)oc3cc(C)c(C(C)C)cc23)C1` (stereo not given) gave Lassa entry inh inactive, Shiga inhibitor inactive, Cycloheximide cs inactive, Pf growth 48h inactive, Pf growth 96h inactive and MARV entry inh inactive.
For O=[N+]([O-])c1ccc2nc(-c3ccccc3)cc(-c3ccccc3)c2c1 the results were Lassa entry inh inactive, Shiga inhibitor inactive, Cycloheximide cs inactive, Pf growth 48h inactive, Pf growth 96h inactive and MARV entry inh inconclusive.
COc1ccc(N2C(=O)C3C4C=CC(C4)C3C2=O)c(OC)c1 (stereo not given) was read as Lassa entry inh inactive, Shiga inhibitor inactive, Cycloheximide cs inactive, Pf growth 48h inactive and MARV entry inh inactive.
Cc1noc(NC(=O)c2ccccc2)c1C#N was read as Lassa entry inh inactive, Shiga inhibitor inactive, Cycloheximide cs inactive, Pf growth 48h inactive, Pf growth 96h inactive and MARV entry inh inconclusive.
O=C(N/N=C/c1cccc(F)c1)c1csc2c1CCCC2 was read as Lassa entry inh inconclusive, Shiga inhibitor 95, Cycloheximide cs 55, Pf growth 48h inactive, Pf growth 96h inactive and MARV entry inh inconclusive.
Screening O=C(NCc1ccccc1)C1=C[C@@H](c2ccccc2)C[C@@H](OCc2ccc(CO)cc2)O1 returned Shiga inhibitor inactive, Cycloheximide cs inactive, Pf growth 48h inconclusive and Pf growth 96h 9.28µM.
`Cc1cc(C)n(-c2ccc(C(=O)Nc3ccc(N4CCOCC4)cc3)cc2)n1` gave Lassa entry inh inactive, Shiga inhibitor inactive, Cycloheximide cs inactive, Pf growth 96h inactive and MARV entry inh inactive.
Cc1c(C(=O)O)cnc2cc(-c3ccc(Cl)cc3)nn12 was read as Shiga inhibitor inactive, Cycloheximide cs 16.0, Pf growth 48h inactive and Pf growth 96h inactive.

Screening data (PubChem)
